From PubChem BioAssay (Tox21)
Inconclusive results are not listed. Some structures have more than one record in an assay (separate samples or runs), and their calls can disagree. Active and inactive are the calls of the source. Unless noted, the call rests on the fitted dose curve.

Key:
[1] = Nuclear factor erythroid 2-related factor 2/antioxidant responsive element (Nrf2/ARE) small molecule agonists: qHTS cell viability counter screen in human keratinocytes (AID 1919968; active means well fitted curve in the direction sought with a large enough effect in the repeat runs; an effect the other way counts as inactive or inconclusive; further: nearly all actives have a fitted effect of over 55% in size; further: potency means the concentration at half of the fitted maximal effect)
How it was run: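 Fluorescence read-out from CellTiter-Fluor after 1 h at 37 C. Wells held HaCaT-derived ARE-luciferase reporter cells (1,500/well) treated 23 h with DMSO-dissolved compounds. Run in the same wells as the luciferase agonist read.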

[2] = Nuclear factor erythroid 2-related factor 2/antioxidant responsive element (Nrf2/ARE) small molecule agonists: luciferase reporter gene qHTS assay in human keratinocytes (AID 1919969); further: nearly all actives have a fitted effect of over 35% in size
[3] = biological target: Gonadotropin-releasing hormone receptor (Homo sapiens) (UniProt P30968); experiment: Human gonadotropin-releasing hormone receptor (GnRHR) small molecule agonists, calcium flux assay in GnRHR-HEK293 cells (AID 1920063); further: nearly all actives have a fitted effect of over 35% in size
Sequence of Gonadotropin-releasing hormone receptor (Homo sapiens) (P30968 whole entry, looked up): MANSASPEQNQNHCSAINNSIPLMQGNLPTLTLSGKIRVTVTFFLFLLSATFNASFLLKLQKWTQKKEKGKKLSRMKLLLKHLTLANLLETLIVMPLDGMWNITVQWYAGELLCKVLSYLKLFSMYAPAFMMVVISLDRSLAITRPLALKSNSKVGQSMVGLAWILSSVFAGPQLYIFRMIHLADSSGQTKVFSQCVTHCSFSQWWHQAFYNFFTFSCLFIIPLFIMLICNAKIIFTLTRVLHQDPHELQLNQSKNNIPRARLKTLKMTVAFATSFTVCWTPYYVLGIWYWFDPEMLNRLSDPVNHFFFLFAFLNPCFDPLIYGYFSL
How it was run: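 Calcium-dye fluorescence, Ex/Em=480/540, recorded every 1 sec over 3 min after compound addition to GnRHR-HEK293 cells. Cells had been seeded 18 hours earlier and dye-loaded for 1 hour at 37 C. Fifteen concentrations, triplicates.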

[4] = biological target: KiSS-1 receptor (Homo sapiens) (UniProt Q969F8); experiment: Human kisspeptin (KISS1R) small molecule agonists, calcium flux assay in KISS1R-HEK293 cells (AID 1920064; active means well fitted curve in the direction sought with a large enough effect in the repeat runs; an effect the other way counts as inactive or inconclusive)
Sequence of KiSS-1 receptor (Homo sapiens) (Q969F8 whole entry, looked up): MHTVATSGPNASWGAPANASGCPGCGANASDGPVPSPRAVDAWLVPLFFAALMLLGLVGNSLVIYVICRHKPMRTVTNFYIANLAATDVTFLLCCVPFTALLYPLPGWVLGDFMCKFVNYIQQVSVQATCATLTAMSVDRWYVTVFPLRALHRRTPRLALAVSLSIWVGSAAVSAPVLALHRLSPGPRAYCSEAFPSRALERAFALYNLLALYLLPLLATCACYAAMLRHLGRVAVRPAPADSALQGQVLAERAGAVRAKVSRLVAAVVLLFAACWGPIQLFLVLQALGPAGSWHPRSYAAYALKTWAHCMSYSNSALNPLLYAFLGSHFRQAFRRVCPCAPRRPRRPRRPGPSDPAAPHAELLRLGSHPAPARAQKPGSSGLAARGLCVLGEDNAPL
How it was run: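 Calcium flux read-out: kinetic fluorescence at Ex/Em=480/540, 1 s intervals over 3 min, after pin-tool compound addition to dye-loaded KISS1R-HEK293 cells. Fifteen concentrations, triplicates.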

[5] = G protein-coupled receptor (GPCR) small molecule agonists, calcium flux assay: HEK293 wild type cell line counter screen (AID 1920065)
How it was run: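 Agonist mode; 18 h seeding at 37 C, 1 h dye load at 37 C; compounds pinned from DMSO, ATP as positive control; kinetic fluorescence 480/540 nm, 3 min, 1 s reads; 15 concentrations, triplicate.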

[6] = p53 small molecule agonists, cell-based qHTS assay with human liver microsomes (AID 1963577);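 further: p53 response element beta-lactamase reporter cells with liver microsomes plus NADPH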
How it was run: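 p53RE-bla cells; 5 h settle, 37 C/5% CO2; cpd + HLM 0.5 mg/mL + NADPH 0.5 mg/mL (final); 16 h 37 C; LiveBLAzer 2 h RT dark; fluorescence readout.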

[7] = p53 small molecule agonists, cell-based qHTS assay with rat liver microsomes (AID 1963578)
How it was run: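 Rat liver microsome activation: microsomes 0.5 mg/mL, NADPH 0.5 mg/mL final; p53RE-bla cells, 16 h 37 C; LiveBLAzer readout, 2 h RT dark.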

[8] = p53 small molecule agonists, cell-based qHTS assay with human liver microsomes: qHTS cell viability counter screen (AID 1963579); further: nearly all actives have a fitted effect of over 45% in size
How it was run: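 Luminescent CellTiter-Glo read-out, 30 min at room temperature, gauged cytotoxicity in p53RE-bla cells exposed 16 h at 37 C to DMSO-dissolved compounds with metabolic activation by human liver microsomes and NADPH, each 0.5 mg/mL final.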

[9] = p53 small molecule agonists, cell-based qHTS assay with rat liver microsomes: qHTS cell viability counter screen (AID 1963580); further: nearly all actives have a fitted effect of over 45% in size; further: potency means the concentration at half of the fitted maximal effect
How it was run: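 After the beta-lactamase ratio was read, CellTiter-Glo was added to the same wells and luminescence measured at 30 min; cells had been treated 16 h at 37 C with compounds, rat liver microsomes and NADPH (0.5 mg/mL final each).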

[10] = p53 small molecule agonists, cell-based qHTS assay: qHTS cell viability counter screen (AID 1963581); further: nearly all actives have a fitted effect of over 45% in size
How it was run: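 Cytotoxicity read-out: ATP-based luminescence (CellTiter-Glo, 30 min RT) measured in the same wells as the p53 reporter assay, HCT-116 p53RE-bla cells, 16 h compound exposure at 37 C.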

[11] = p53 small molecule agonists, cell-based qHTS assay (AID 1963582; active means well fitted activation curve with a large enough effect in the signal ratio in the repeat runs, not every such curve was filed as active; the % refers to the signal ratio)
How it was run: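 Fluorescence intensity read-out of a beta-lactamase reporter under a p53 response element. Cells were exposed to DMSO-dissolved compounds for 16 h at 37 C, then developed with FRET substrate for 2 h at RT.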

[12] = biological target: 5-hydroxytryptamine receptor 2A (Homo sapiens) (UniProt P28223); experiment: 5-hydroxytryptamine receptor 2A (HTR2A) small molecule antagonists, cell-based qHTS assay (AID 1963586); further: nearly all actives have a fitted effect of over 45% in size
Sequence of 5-hydroxytryptamine receptor 2A (Homo sapiens) (P28223 whole entry, looked up): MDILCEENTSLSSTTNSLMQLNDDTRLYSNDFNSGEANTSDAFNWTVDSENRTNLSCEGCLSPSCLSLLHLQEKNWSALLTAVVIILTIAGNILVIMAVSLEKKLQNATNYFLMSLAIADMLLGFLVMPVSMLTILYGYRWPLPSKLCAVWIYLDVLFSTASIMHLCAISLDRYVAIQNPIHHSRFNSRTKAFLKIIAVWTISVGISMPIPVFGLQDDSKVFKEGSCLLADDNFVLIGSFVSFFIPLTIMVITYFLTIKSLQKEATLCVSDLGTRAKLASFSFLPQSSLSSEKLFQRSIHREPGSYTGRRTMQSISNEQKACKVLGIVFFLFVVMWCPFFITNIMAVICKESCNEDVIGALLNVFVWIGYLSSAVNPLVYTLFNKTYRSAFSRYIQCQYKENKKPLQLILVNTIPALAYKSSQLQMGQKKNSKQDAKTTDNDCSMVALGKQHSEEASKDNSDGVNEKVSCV
How it was run: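 CHO cells stably expressing human HTR2A were plated for 18 h at 37 C, then loaded with calcium dye for 1 h. Compounds were preincubated 5 min at room temperature before DOI (4 nM solution) was added. Kinetic fluorescence was read for 3 min.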

[13] = biological target: 5-hydroxytryptamine receptor 2A (Homo sapiens) (UniProt P28223); experiment: 5-hydroxytryptamine receptor 2A (HTR2A) small molecule agonists, cell-based qHTS assay (AID 1963587); further: nearly all actives have a fitted effect of over 30% in size
How it was run: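 CHO cells stably expressing human HTR2A, plated 18 h, loaded with calcium dye 1 h at 37 C. Agonist mode: compounds added and intracellular calcium fluorescence recorded kinetically for 2 min at 1 sec intervals.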

[14] = biological target: Muscarinic acetylcholine receptor M1 (Homo sapiens) (UniProt P11229); experiment: Cholinergic receptor muscarinic 1 (CHRM1) small molecule antagonists, cell-based qHTS assay (AID 1963588); further: nearly all actives have a fitted effect of over 40% in size; further: potency means the concentration at half of the fitted maximal effect
Sequence of Muscarinic acetylcholine receptor M1 (Homo sapiens) (P11229 whole entry, looked up): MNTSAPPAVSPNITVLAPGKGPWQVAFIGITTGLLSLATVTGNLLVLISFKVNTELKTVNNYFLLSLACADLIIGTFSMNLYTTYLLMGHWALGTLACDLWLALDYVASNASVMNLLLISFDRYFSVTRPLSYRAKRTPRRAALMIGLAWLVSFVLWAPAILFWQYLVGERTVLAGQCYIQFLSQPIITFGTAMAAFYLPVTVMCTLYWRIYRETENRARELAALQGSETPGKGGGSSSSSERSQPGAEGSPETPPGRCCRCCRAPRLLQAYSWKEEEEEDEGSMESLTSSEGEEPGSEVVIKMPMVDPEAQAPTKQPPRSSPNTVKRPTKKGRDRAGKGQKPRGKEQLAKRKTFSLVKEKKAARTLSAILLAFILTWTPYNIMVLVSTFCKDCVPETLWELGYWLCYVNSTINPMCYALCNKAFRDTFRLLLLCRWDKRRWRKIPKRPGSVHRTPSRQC
How it was run: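 Compounds were tested at 15 concentrations in three independent runs. Dye-loaded CHRM1-CHO cells were exposed 5 min at room temperature before stimulation by acetylcholine added at 50nM. Intracellular calcium was read kinetically on FDSS for 3 min.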

[15] = biological target: Muscarinic acetylcholine receptor M1 (Homo sapiens) (UniProt P11229); experiment: Cholinergic receptor muscarinic 1 (CHRM1) small molecule agonists, cell-based qHTS assay (AID 1963589); further: nearly all actives have a fitted effect of over 35% in size
How it was run: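 Calcium flux read-out: kinetic fluorescence at 1 sec intervals after pin-tool compound addition to dye-loaded CHRM1-CHO cells (human M1). Agonist mode; 15 concentrations tested in triplicate independent runs.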

[16] = cAMP Responsive Elements (CRE) small molecule agonists, cell-based qHTS assay (AID 1963590)
How it was run: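 Beta-lactamase reporter readout: LiveBLAzer B/G FRET substrate, 2 h at room temperature, added after 3 h compound treatment of CRE-bla HEK 293T cells at 37 C/5% CO2.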

[17] = cAMP Responsive Elements (CRE) small molecule antagonists, cell-based qHTS assay (AID 1963591; active means well fitted inhibition curve with a large enough effect in the signal ratio in the repeat runs, not every such curve was filed as active; the % refers to the signal ratio)
How it was run: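 HEK293T CRE-bla; 18 h preincubation; compound pin-transfer; NKH477 0.25 uM final, 3 h, 37 C; LiveBLAzer FRET substrate 2 h RT.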

[18] = biological target: Beta-2 adrenergic receptor (Homo sapiens) (UniProt P07550); experiment: Adrenergic beta2 receptor (ADRB2) small molecule antagonists, cell-based qHTS assay (AID 1963592); further: series mostly up to about 92 µM; nearly all actives have a fitted effect of over 50% in size
Sequence of Beta-2 adrenergic receptor (Homo sapiens) (P07550 whole entry, looked up): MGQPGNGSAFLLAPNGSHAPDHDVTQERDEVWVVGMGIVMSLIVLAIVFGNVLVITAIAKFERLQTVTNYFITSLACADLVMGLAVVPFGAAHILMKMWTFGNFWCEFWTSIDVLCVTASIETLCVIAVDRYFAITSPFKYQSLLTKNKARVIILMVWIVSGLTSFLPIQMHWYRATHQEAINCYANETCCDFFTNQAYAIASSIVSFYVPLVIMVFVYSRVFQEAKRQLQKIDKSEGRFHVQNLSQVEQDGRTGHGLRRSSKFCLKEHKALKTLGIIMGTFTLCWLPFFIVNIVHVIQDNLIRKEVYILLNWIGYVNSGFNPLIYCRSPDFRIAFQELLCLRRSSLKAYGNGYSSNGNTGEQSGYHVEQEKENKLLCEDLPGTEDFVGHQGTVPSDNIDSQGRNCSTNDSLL
How it was run: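 Assay format: CHO-ADRB2 cells, 18-20hr seeding at 37C/5% CO2, then compound plus 1nM isoproterenol agonist mix for 0.5hr RT. Homogeneous time-resolved fluorescence cAMP detection after 1hr, expressed as 665/615 nm ratio.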

[19] = biological target: D(2) dopamine receptor (Homo sapiens) (UniProt P14416); experiment: Dopamine D2 receptor (DRD2) small molecule agonists, cell-based qHTS assay (AID 1963594); further: nearly all actives have a fitted effect of over 35% in size
Sequence of D(2) dopamine receptor (Homo sapiens) (P14416 whole entry, looked up): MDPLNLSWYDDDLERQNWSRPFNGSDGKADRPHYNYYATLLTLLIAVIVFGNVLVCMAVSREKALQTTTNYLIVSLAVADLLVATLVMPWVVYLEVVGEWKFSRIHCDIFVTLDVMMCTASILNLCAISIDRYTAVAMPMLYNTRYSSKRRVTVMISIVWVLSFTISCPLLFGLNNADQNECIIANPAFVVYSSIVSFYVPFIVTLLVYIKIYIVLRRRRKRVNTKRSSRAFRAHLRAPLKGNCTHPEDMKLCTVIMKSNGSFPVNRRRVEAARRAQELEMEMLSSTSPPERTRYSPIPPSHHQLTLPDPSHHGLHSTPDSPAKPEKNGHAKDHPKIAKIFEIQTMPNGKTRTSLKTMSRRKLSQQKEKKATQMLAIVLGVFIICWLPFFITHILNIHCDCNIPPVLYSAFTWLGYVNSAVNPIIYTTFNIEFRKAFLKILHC
How it was run: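 HEK293 cells stably expressing human DRD2, pre-treated with PDE inhibitor Ro20-1724 (0.1 mM final) and compound 10 min at room temperature, then stimulated with NKH477 (200nM […]) for 30 min. cAMP read by HTRF (665/620 nm).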

[20] = biological target: D(2) dopamine receptor (Homo sapiens) (UniProt P14416); experiment: Dopamine D2 receptor (DRD2) small molecule antagonists, cell-based qHTS assay (AID 1963595; active means well fitted inhibition curve with a large enough effect in the signal ratio in the repeat runs, with a control signal flat; the % refers to the signal ratio)
How it was run: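 Human DRD2 antagonist qHTS measuring cAMP by HTRF. The cells are exposed to compound for 10 min, then to NKH477 (200 nM) and quinpirole (12 nM) for 30 min at RT, with Ro20-1724 (0.1 mM) present throughout.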

Measured: Potency

CN(C)CCc1ccc(O)cc1
not listed: [20]
inactive: all other assays above

COC(=O)c1ccccc1CS(=O)(=O)NC(=O)Nc1nc(OC)cc(OC)n1
inactive: all assays above

O=P(O)(O)CN(CP(=O)(O)O)CP(=O)(O)O
not listed: [19] | [20]
inactive: all other assays above

O=C(O)C(F)(F)C(F)(F)C(F)(F)C(F)(F)C(F)(F)C(F)(F)C(F)(F)C(F)(F)F
active: [14] 4.21 µM
not listed: [20]
inactive: all other assays above

O=[N+]([O-])c1ccccc1O
inactive: all assays above

COC(=O)c1sccc1S(=O)(=O)NC(=O)Nc1nc(C)nc(OC)n1
inactive: all assays above

CCC[N+](=O)[O-]
44.9 µM (active) and inactive: [9]
2.68 µM (active) and inactive: [1]
inactive: all other assays above

[CH3][Sn]([Cl])([Cl])[Cl]
not listed: [20]
inactive: all other assays above
